Holding throughout (assay): PBM binding z-score (relative to random genomic background probes); higher = stronger binding; sequences stand for … in GC…GCGATTGACAGCGTAGAATGAAGG
In assay [1] the test system is FXR:RXRa (NR concentration 270 nM, RXRa partner concentration 90 nM). The method, boiled down:
(§1)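 Ligand-free nuclear receptor dimers were applied to custom Agilent 4×180K protein-binding microarrays whose double-stranded probes carried direct-repeat seeds, single-nucleotide variants, half-site ablations and random human genomic background sequences in 34-nt variable regions. Incubation lasted 1 h. Binding z-scores were computed against the random background probes from regression-normalized fluorescence.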

In assay [2] the test system is LXRa:RXRa (NR concentration 270 nM, RXRa partner concentration 90 nM). The method, boiled down: as §1
Assay [3] deals with LXRa homodimer (NR concentration 270 nM). In short, it runs like this:
as §1

The test system of assay [4] is LXRb:RXRa (NR concentration 270 nM, RXRa partner concentration 90 nM). In short, it runs like this:
as §1

For assay [5], the system named is LXRb homodimer (NR concentration 270 nM). In short, it runs like this: as §1
Assay [6] has as its system PPARa:RXRa (NR concentration 270 nM, RXRa partner concentration 90 nM). The method, boiled down: as §1
Assay [7] deals with PPARg:RXRa (NR concentration 180 nM, RXRa partner concentration 90 nM). The method, boiled down:
as §1

Assay [8] relates to PPARg:RXRa 270nM:90nM, anti-RXR (NR concentration 270 nM, RXRa partner concentration 90 nM). In short, it runs like this: as §1
Assay [9] deals with PPARg:RXRa 30nM:10nM, anti-RXR (NR concentration 30 nM, RXRa partner concentration 10 nM). In short, it runs like this:
as §1

Assay [10] has as its system PPARg:RXRa 90nM:30nM, anti-RXR (NR concentration 90 nM, RXRa partner concentration 30 nM). In short, it runs like this:
as §1

In assay [11] the test system is PPARg:RXRa DBDmut IVT, anti-RXR (DBD mutation: RXRa K156A/R161A, NR concentration 270 nM, RXRa partner concentration 90 nM). In short, it runs like this:
as §1

For assay [12], the system named is PPARg:RXRa IVT, anti-PPARg (NR concentration 270 nM, RXRa partner concentration 90 nM). In short, it runs like this: as §1
Assay [13] concerns PPARg DBDmut:RXRa IVT, anti-PPARg (DBD mutation: PPARg1 K132A/R137A, NR concentration 270 nM, RXRa partner concentration 90 nM). The method, boiled down: as §1
The subject of assay [14] is PPARg DBDmut IVT, anti-PPARg (DBD mutation: PPARg1 K132A/R137A, NR concentration 270 nM). In short, it runs like this:
as §1

Assay [15] relates to PPARg homodimer (NR concentration 180 nM). The method, boiled down: as §1
Assay [16] deals with PXR:RXRa (NR concentration 270 nM, RXRa partner concentration 90 nM). The method, boiled down:
as §1

Assay [17] has as its system PXR homodimer (NR concentration 270 nM). The method, boiled down: as §1
The subject of assay [18] is RARa:RXR (NR concentration 270 nM, RXRa partner concentration 90 nM). In short, it runs like this: as §1
The test system of assay [19] is RARa homodimer (NR concentration 270 nM). In short, it runs like this:
as §1

Assay [20] deals with RARb:RXRa (NR concentration 270 nM, RXRa partner concentration 90 nM). The method, boiled down:
as §1

As for CAAACTAGGTCAATGGTCAAAGTCGAGCCAACCA, the PBM binding z-score in assay [1] is 3.39; in [2], 2.76; in [3], 0.566; in assay [4], 2.15; in assay [5], 0.29; in assay [6] it was 5.6. Moreover, the PBM binding z-score stood at 9.78 in assay [7]; 8.03 in [8]; 7.9 in assay [9]; 8.7 in assay [10]; 8.19 in [11]; 8.52 in assay [12]. Moreover, the PBM binding z-score in assay [13] was 2.18; in [14], 0.945; in assay [15], 1.27; in [16], 1.38; in assay [17] it was 0.195; in [18], 2.25. The results for the PBM binding z-score in [19] and in assay [20] were 0.441 and 3.9, respectively.
AGTCATAGTTCAGGACGAGGTAACGTAAAGCACG: the PBM binding z-score in assay [1] is 1.09; in [2], 1.13; in assay [3] it was -0.0495; in assay [4] it was 0.662; in [5], 0.0216; in assay [6], 1.54. In addition, the PBM binding z-score in [7] was 1.53; in assay [8], 1.53; in assay [9], 0.782; in assay [10] it was 0.867; in [11] it was -0.922; in [12], 0.674. Besides, the PBM binding z-score in assay [13] is 0.901; in [14] it was 0.714; in assay [15], 0.947; in assay [16], 1.13; in [17], 0.0157; in [18] it was 1.31. Moreover, the PBM binding z-score turned out to be 0.185 in assay [19] and 2.59 in [20].
For the sequence ATATGTAGGATAAGGGTCATTCAGGTTGGTTCGC, the PBM binding z-score was 3.71 in assay [1]; 4.09 in assay [2]; 2.42 in assay [3]; 3.73 in assay [4]; 1.19 in [5]; 5.39 in assay [6]. Also, the PBM binding z-score in [7] was found to be 9.65; in [8] it was 8.92; in assay [9], 10.3; in assay [10] it was 10; in [11], 4.06; in assay [12] it was 5.32. Moreover, the PBM binding z-score in assay [13] amounted to 1.23; in assay [14], 0.978; in assay [15] it was 3.23; in assay [16], 4.9; in [17], 2.87; in assay [18], 4.72. The PBM binding z-score in [19] was 2.11; in assay [20] it was 3.18.
Regarding CCTAGTTGGTCAGGAGGTCACACTCCGGATATGA, the PBM binding z-score in assay [1] stood at 3.59; in assay [2], 3.48; in assay [3], 2.22; in [4], 3.31; in [5], 0.86; in [6], 3.98. In addition, the PBM binding z-score in assay [7] came to 3.28; in assay [8] it was 4.03; in assay [9] it was 1.65; in assay [10], 3.38; in assay [11], 2.49; in assay [12] it was 3.68. Besides, the PBM binding z-score turned out to be 0.158 in assay [13]; 0.204 in [14]; 4.17 in assay [15]; 4.23 in assay [16]; 1.2 in assay [17]; 4.82 in assay [18]. Further, the PBM binding z-score in assay [19] turned out to be 1.53; in assay [20], 3.72.
As for GTTAGCAGGCCATTTGGGTCACTCAATGACGGGC, the PBM binding z-score was 0.439 in assay [1]; 0.0472 in [2]; -0.523 in [3]; 0.205 in [4]; -0.589 in assay [5]; 1.36 in assay [6]. Besides, the PBM binding z-score in assay [7] is 0.776; in assay [8], 0.698; in assay [9] it was -0.489; in assay [10], 0.0806; in assay [11], 2.37; in assay [12], 2.61. Moreover, the PBM binding z-score in assay [13] is -0.276; in assay [14], -0.494; in assay [15] it was -0.0267; in assay [16] it was 0.566; in [17], 0.185; in assay [18], 0.925. Besides, the values for the PBM binding z-score in assay [19] and in assay [20] were -0.249 and 1.52, respectively.
For TCTGCTAGGTCAGTTGGTCAGCTGACGAGCTGCC, the PBM binding z-score in assay [1] was 0.985; in assay [2], 0.585; in assay [3] it was -0.512; in assay [4], 0.147; in [5], 0.278; in [6], 1.34. In addition, the PBM binding z-score in assay [7] came to 0.32; in [8], 1.68; in assay [9] it was 1.08; in assay [10], 0.992; in assay [11], 2.95; in assay [12] it was 3.18. Moreover, the PBM binding z-score in [13] was 1.59; in assay [14], 1.47; in assay [15] it was 0.336; in assay [16], 0.0252; in [17] it was -1.5; in assay [18] it was 0.0768. In addition, the PBM binding z-score in [19] is -1.43; in [20] it was 3.42.
For GCAGACTGGTGAAACGCAGGTAACTCAGGGTGGC, the PBM binding z-score in [1] was -0.987; in assay [2], -0.932; in assay [3], -0.841; in assay [4] it was -1.19; in assay [5] it was -1.45; in [6], -1.12. Moreover, the PBM binding z-score in assay [7] was -0.00355; in assay [8], -0.98; in assay [9] it was -0.852; in [10] it was -1.12; in assay [11], -0.965; in [12] it was -0.728. Also, the PBM binding z-score is -0.431 in [13]; -1.07 in assay [14]; -1.3 in [15]; -0.855 in assay [16]; -0.855 in [17]; -0.718 in assay [18]. The figures for the PBM binding z-score in [19] and in [20] were -1.39 and -0.689, respectively.
